Screening data deposited in PubChem BioAssay by National Center for Advancing Translational Sciences (NCATS).
ATXN2 expr inh: Primary qHTS for Inhibitors of ATXN expression | HEK-293 ATXN2-luciferase reporter, luminescence, 24 h | Potency, µM (top dose mostly 57 µM), for the others: at the highest dose activity change, negative = inhibition, actives largely listed as inhibitors | 0.72% of 360,000 active | AID 1745845, 2022; also: % is scaled to controls: 0 for no effect and ±100 for the full control effect; nearly all actives have a fitted effect of over 55% in size
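qHTS (up to 57 uM final) was run with 24 h compound exposure of reporter cells at 37 °C. Each well was multiplexed: SteadyGlo luminescence measured ATXN2-luciferase expression after a fluorogenic Gly-Phe-AFC viability readout (25 uM final).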
A549 tox: Nrf2 qHTS screen for inhibitors: counterscreen for cytotoxicity | Potency, µM (highest dose often 46 µM), for inactives: at the top dose activity change, negative = cytotoxicity, hits mostly inhibitors | AID 504648, 2011 | A549 ARE-Fluc cells, CellTiter-Fluor viability, 18-24 h | 0.16% of 390,000 active; also: % is scaled to controls: 0 for no effect and ±100 for the full control effect
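A549 ARE_Fluc cells in 5% FBS OPTI-MEM were exposed to compounds in concentration-response for 18-24 h at 37 deg C. Viability was read by CellTiter-Fluor fluorescence (Ex 405/Em 525) after 30 min, before the luciferase read.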
Nrf2 block: Nrf2 qHTS screen for inhibitors. A549 ARE-Fluc reporter, luciferase luminescence, 18-24 h. Potency, µM (doses to about 46 µM), for the others: top-dose activity change, negative = inhibition, hits mostly inhibitors. 2.1% of 360,000 active; also: % is scaled to controls: 0 for no effect and ±100 for the full control effect; nearly all actives have a fitted effect of over 60% in size
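Nrf2 activity is the BugLite luminescence, read 15 min after reagent at room temperature, following CellTiter-Fluor cytotoxicity readout (30 min, 37C). Compound titrations were applied for 18-24 h to 5000 A549 ARE_Fluc cells/well in 5% FBS OPTI-MEM.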
S2 tox: Viability Counterscreen for Primary qHTS for Inhibitors of ATXN expression | S2 cells (HEK-293 line with an ATXN2-luciferase reporter) viability, CellTiter-Fluor protease fluorescence, 24 h | Potency, µM (series often up to 56.7 µM), most hits filed as cytotoxic | 0.49% of 400,000 active; also: nearly all actives have a fitted effect of over 40% in size
Nrf2 activator: qHTS of Nrf2 Activators | Potency, µM (top dose mostly 46.1 µM), for inactives: at the highest dose activation, hits mostly activators | 0.31% of 410,000 active | AREc32 ARE-luciferase reporter (MCF7-derived line), luminescence, 24 h | AID 624171, 2012; also: % of control where 0% means no effect; nearly all actives have a fitted effect of over 65% in size
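AREc32 cells carrying an ARE-driven firefly luciferase reporter were seeded at 1000 cells/well in OPTI-MEM with 5% FBS, then exposed to compound for 24 hr at 37 deg C. Luminescence was read with Steady-Glo after 30 min at RT.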
An asterisk follows results filed as active; ! = repeats disagree; [ ] = remark or other dose. Shown are actives, neighbours in structure and some others; about 2.9% of the full set was active somewhere. Calls follow the shape of the dose curve; as a rule, active = well fitted curve in the direction sought with a large enough effect; inconclusive = small, poorly fitted or top-dose-only effect, or another doubt; inactive = no such curve, though single readings can be large; an effect the other way counts as inactive or inconclusive. Potency is read from the fitted curve at half-maximal effect.

`O=C(O)CNC(=O)CCn1nnc2ccccc2c1=O` gave ATXN2 expr inh 15.4%, A549 tox 1.3%, Nrf2 block 4.0%, S2 tox inactive and Nrf2 activator -0.4%.
`CCOc1ccc(S(=O)(=O)Nc2nc3ccccc3nc2Nc2ccc(OC)cc2)cc1` gave ATXN2 expr inh 16.7%, A549 tox -17.9%, Nrf2 block 25.9µM*, S2 tox inactive and Nrf2 activator 0.1%.
NC(=O)C1CCN(C(=O)c2cnn(-c3ccccc3)c2NC(=O)c2cccc(F)c2)CC1 was read as ATXN2 expr inh -0.6%, A549 tox -15.8%, Nrf2 block -11.8%, S2 tox inactive and Nrf2 activator 0.2%.
For CCOc1ccc(NS(=O)(=O)c2ccc(C(=O)N3CCCCCC3)cc2)cc1 the results were ATXN2 expr inh -27.6%, A549 tox -15.5%, Nrf2 block 23.1µM*, S2 tox inactive and Nrf2 activator 2.4%.
O=C(CSc1nc(-c2cccs2)cc(C(F)(F)F)n1)Nc1cc(OCC(F)(F)F)cc([N+](=O)[O-])c1 was read as ATXN2 expr inh inconclusive, A549 tox -4.5%, Nrf2 block inconclusive, S2 tox 15.8µM* and Nrf2 activator -0.7%.
For COc1ccccc1C(=O)OCC(=O)Nc1cccc(S(=O)(=O)N2CCCC2)c1 the results were ATXN2 expr inh -4.0%, A549 tox 1.9%, Nrf2 block 8.3%, S2 tox inactive and Nrf2 activator -0.2%.
For COc1cccc(NC(=O)c2sc(NC(=O)c3ccncc3)nc2C)c1 the results were A549 tox 0.1%, Nrf2 block 11.6µM*, S2 tox inactive and Nrf2 activator -0.5%.
Cc1cc(C(=O)CSc2nc(N)cc(=O)[nH]2)c(C)n1-c1ccc(OC(F)F)cc1 was read as ATXN2 expr inh -15.8%, A549 tox -18.0%, Nrf2 block 18.4µM*, S2 tox inactive and Nrf2 activator 3.0%.
Screening O=C(CCc1ccncc1)NC1CCCc2c1cnn2-c1ccc(F)cc1F (stereo not drawn) returned ATXN2 expr inh inconclusive, A549 tox -9.6%, Nrf2 block 8.2µM*, S2 tox inactive and Nrf2 activator -0.5%.
`COc1cccc(-c2nnc(SCC(=O)N3CCc4ccccc43)o2)c1` gave ATXN2 expr inh -3.4%, A549 tox 0.3%, Nrf2 block 1.3%, S2 tox inactive and Nrf2 activator 10.6%.
`O=C(O)c1ccccc1Sc1ncnc2sc3c(c12)CCC3` gave ATXN2 expr inh -12.3%, A549 tox 2.0%, Nrf2 block -4.4%, S2 tox inactive and Nrf2 activator 9.3%.
Screening Cc1ccc2nsnc2c1NC(=O)c1ccc(-c2cc(Cl)ccc2Cl)o1 returned ATXN2 expr inh inconclusive, A549 tox 9.2µM*, Nrf2 block 13µM*, S2 tox inconclusive and Nrf2 activator 4.9%.
CC(C)C(=O)NC(c1cccc([N+](=O)[O-])c1)c1ccc2cccnc2c1O (stereo not drawn) was read as ATXN2 expr inh 2.67µM*, A549 tox -11.5%, Nrf2 block inconclusive, S2 tox inconclusive and Nrf2 activator 0.0%.
`Cc1ccc(-c2csc(N3CCC(NS(=O)(=O)c4ccc5c(c4)OCCO5)CC3)n2)cc1` gave ATXN2 expr inh inconclusive, A549 tox inconclusive, Nrf2 block 14.6µM*, S2 tox inactive and Nrf2 activator 6.5%.
For COc1cccc(N(C(=O)CCl)C(C(=O)NCCc2ccccc2)c2cccs2)c1 (stereo not drawn) the results were ATXN2 expr inh inconclusive, A549 tox -15.1%, Nrf2 block -26.9%, S2 tox 31.6µM* and Nrf2 activator inconclusive.
For COc1ccc(CN2CSC(=S)N(Cc3ccccc3)C2)cc1 the results were A549 tox 6.7%, Nrf2 block 6.2%, S2 tox 7.08µM* and Nrf2 activator inconclusive.
`C=CCC[C@H](Cc1ccc(F)cc1)C(=O)O[C@H](CNC(=O)[C@@H](CC=C)CC(=O)N(CCO)Cc1ccccc1)c1ccccc1` gave ATXN2 expr inh inconclusive, A549 tox inconclusive, Nrf2 block inconclusive, S2 tox 22.4µM* and Nrf2 activator -2.0%.
For O=C(Oc1c(Cl)cc(Cl)c2cccnc12)c1ccco1 the results were ATXN2 expr inh inconclusive, A549 tox inconclusive, Nrf2 block 23.1µM*, S2 tox inconclusive and Nrf2 activator 11.2%.
For CCOc1ccccc1CNc1ncnc2ccc(-c3c(C)noc3C)cc12 the results were ATXN2 expr inh 1.8%, A549 tox 0.0%, Nrf2 block 16.4µM*, S2 tox inactive and Nrf2 activator 26.2%.
Cc1cc2oc(=O)cc(CN3CCN(c4ccccc4)CC3)c2cc1Cl was read as ATXN2 expr inh 4.8%, S2 tox inactive and Nrf2 activator 0.0%.
O=C(O)/C=C/c1ccc([N+](=O)[O-])o1 was read as ATXN2 expr inh 2.9%, A549 tox -3.0%, Nrf2 block inconclusive, S2 tox inactive and Nrf2 activator inconclusive.
CCOC(=O)c1c(-c2ccc(C)o2)csc1NC(=O)COC(=O)c1ccc(NC(N)=O)cc1 was read as ATXN2 expr inh inconclusive, A549 tox -11.4%, Nrf2 block 16.4µM*, S2 tox inconclusive and Nrf2 activator 19.5%.
For O=C(Nc1cccc(C(=O)N2CCN(c3cccc(Cl)c3)CC2)c1)c1ccccc1 the results were A549 tox -0.9%, Nrf2 block inconclusive, S2 tox inconclusive and Nrf2 activator -1.2%.
COc1ccc(CCNCCC(c2ccccc2)c2ccccc2)cc1OC was read as S2 tox inconclusive and Nrf2 activator -3.9%.
`Cn1c(N)c(C(C[N+](=O)[O-])c2c(F)cccc2Cl)c(=O)n(C)c1=O` (stereo not drawn) gave ATXN2 expr inh -3.6%, A549 tox -5.0%, Nrf2 block 10.9%, S2 tox inactive and Nrf2 activator 15.8µM*.
Screening COc1ccc(NC(=S)NCc2ccccc2Cl)c(OC)c1 returned ATXN2 expr inh 2.1%, A549 tox -0.2%, Nrf2 block 23.1µM*, S2 tox inactive and Nrf2 activator -0.2%.
COc1ccc(C(=O)NCCn2cc(SCC(=O)Nc3ccc(F)cc3)c3ccccc32)cc1 was read as ATXN2 expr inh inconclusive, A549 tox -14.0%, Nrf2 block inconclusive, S2 tox 31.6µM* and Nrf2 activator 5.0%.
Screening O=C(CS(=O)(=O)c1ccc(Br)cc1)N1CCOCC1 returned ATXN2 expr inh -0.7%, A549 tox 0.5%, Nrf2 block 7.5%, S2 tox inactive and Nrf2 activator -0.5%.
Screening CCOc1cc(C=O)cc(N=Nc2cccc([N+](=O)[O-])c2)c1O returned ATXN2 expr inh -1.8%, A549 tox -11.6%, Nrf2 block 3.3%, S2 tox inactive and Nrf2 activator 10µM*.
For Cn1cnnc1Sc1ccc(/C=C/C(=O)c2ccc(O)cc2)cc1[N+](=O)[O-] the results were A549 tox inconclusive, Nrf2 block 18.4µM*, S2 tox 7.08µM* and Nrf2 activator inconclusive.
